The campaign covered roughly 5,500 compounds. About 2,000 (36%) were called active. About 18% were inconclusive and are not listed. Rule as the data show it: active = normalized growth mostly below about 0.91 (no sharp cut-off); inconclusive = no clear call, values can overlap the other calls; inactive = mostly above about 0.92. The list shows a part of the results.
Assay: chemical genetic growth profiling, strain panel (AID 1159580);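 also: tested at 20 µM; growth read once vehicle control cultures reached saturation at 30 °C; 1 = growth at the plate median or of vehicle wells; lower values mean less growth of the strain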
Conditions: S. cerevisiae deletion strains, growth OD

Measured: normalized growth

CSc1nc(N)c2ncn([C@@H]3O[C@H](COP(=O)(O)OP(=O)(O)O)[C@H](O)C3O)c2n1 (stereo partly drawn)
inactive: locus YAL013W, strain DEP1, active compounds read low 1.01 | locus YAL040C, strain CLN3, active compounds read low 1.01 | locus YCL061C, strain MRC1 (second series), active compounds read low 1.01 | locus YDR363W, strain ESC2, active compounds read low 1.04 | locus YER002W, strain NOP16, active compounds read low 1 | locus YJR075W, strain HOC1, active compounds read low 1.03 | locus YNL153C, strain GIM3, active compounds read low 1.03 | locus YNL175C, strain NOP13, active compounds read low 1.02 | locus YNL197C, strain WHI3, active compounds read low 0.99 | locus YNL224C, strain SQS1, active compounds read low 0.998 | locus YOR083W, strain WHI5 (second series), active compounds read low 1.02 | locus YPL055C, strain LGE1, active compounds read low 1.02 | locus YPL241C, strain CIN2, active compounds read low 1

— PubChem BioAssay AID1159580 (chemical genetic matrix, 2015)
